In PubChem BioAssay (NCI):
Values joined by “and” are separate entries in the source; they are usually repeats but may differ in a detail not shown here. Equal values may be shown once. This is part of a sample that, as a whole, favours compounds with a hit. Of some 79,000 tested, about 15% had one in any assay. Some structures have more than one record in an assay (separate samples or runs), and their calls can disagree. Active and inactive are the calls of the source. Rule as the data show it: active = growth inhibition above about 70%; inactive = the rest.

Experiments:
[1] = NCI Yeast Anticancer Drug Screen. Data for the mec2-1 strain (AID 157); conditions: S. cerevisiae mec2-1 strain, stronger effect = higher value
Outline: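 Readout is yeast growth inhibition, normalised to vehicle-treated controls, in the mec2-1 strain exposed to compound.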

[2] = NCI Yeast Anticancer Drug Screen. Data for the rad14 strain (AID 159);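 also: 0% = growth of vehicle-treated control cultures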; conditions: S. cerevisiae rad14 strain growth inhibition, stronger effect = higher value
Outline: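 Compound-treated yeast with a defined DNA-repair lesion; growth inhibition normalised to vehicle-treated cultures.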

[3] = NCI Yeast Anticancer Drug Screen. Data for the sgs1 mgt1 strain (AID 161);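 also: 0% = growth of cultures given vehicle only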; conditions: S. cerevisiae sgs1 mgt1 strain, stronger effect = higher value
Outline: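 Compounds are added to genetically altered yeast, and growth is compared with cultures given vehicle alone to give percent inhibition.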

[4] = NCI Yeast Anticancer Drug Screen. Data for the CLN2oe strain (AID 163);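 also: 0% = growth of vehicle-only control cultures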; conditions: S. cerevisiae CLN2oe strain, stronger effect = higher value
Outline: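 Values reflect how much compound exposure reduced yeast growth, referenced to vehicle-exposed cells. Assay organism is a strain with a defined genetic change affecting cell-cycle control.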

[5] = NCI Yeast Anticancer Drug Screen. Data for the cln2 rad14 strain (AID 165);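 also: 0% = growth equal to vehicle treated cultures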; conditions: S. cerevisiae cln2 rad14 strain, stronger effect = higher value
Outline: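 Relative to vehicle controls, growth inhibition of compound-treated cln2 rad14 yeast was recorded.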

[6] = NCI Yeast Anticancer Drug Screen. Data for the bub3 strain (AID 167); conditions: S. cerevisiae bub3 mutant strain, stronger effect = higher value
Outline: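 Growth of a checkpoint-deficient yeast mutant is measured after compound exposure. Values represent inhibition relative to vehicle.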

[7] = NCI Yeast Anticancer Drug Screen. Data for the wt2 strain (AID 169);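 also: 0% = growth of vehicle-treated yeast cultures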; conditions: S. cerevisiae wt2 strain growth inhibition, stronger effect = higher value
Outline: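 Values express reduction in yeast growth under compound treatment, referenced to vehicle-treated cells.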

[8] = NCI Yeast Anticancer Drug Screen. Data for the mlh1 strain (AID 171);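 also: 0% = growth of vehicle-treated control cultures of the same strain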; conditions: S. cerevisiae mlh1 strain growth inhibition, stronger effect = higher value
Outline: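 Steps: expose the defined-mutant yeast strain to compound; expose a parallel culture to vehicle; measure growth; express compound effect as inhibition relative to the vehicle culture.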

[9] = NCI Yeast Anticancer Drug Screen. Data for the sgs1 strain (AID 173);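 also: 0% = growth of vehicle-only control cultures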; conditions: S. cerevisiae sgs1 mutant, stronger effect = higher value
Outline: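 Treat defined-mutant yeast with compound; measure growth; calculate inhibition relative to vehicle-treated cells.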

[10] = NCI Yeast Anticancer Drug Screen. Data for the mlh1 rad18 strain (AID 175); conditions: S. cerevisiae mlh1 rad18 strain growth inhibition, stronger effect = higher value
Outline: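 Test agents were incubated with a yeast strain of defined genotype (DNA damage repair defect). Inhibition of growth was derived by comparison with vehicle-exposed cultures.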

[11] = NCI Yeast Anticancer Drug Screen. Data for the rad18 strain (AID 177); conditions: S. cerevisiae rad18 mutant growth inhibition, stronger effect = higher value
Outline: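 A genetically defined yeast mutant impaired in DNA damage repair was treated with test compounds, then its growth was measured against cultures receiving vehicle alone.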

[12] = NCI Yeast Anticancer Drug Screen. Data for the wt1 strain (AID 149);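 also: 0% = growth of vehicle-treated wt1 cultures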; conditions: S. cerevisiae wt1 strain (SPY 50644) growth inhibition, stronger effect = higher value
Outline: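 Readout: yeast growth inhibition, normalised to vehicle controls, in the wt1 strain exposed to test compounds.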

[13] = NCI Yeast Anticancer Drug Screen. Data for the rad50EPP+ strain (AID 151);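 also: 0% = growth of vehicle-treated control cultures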; conditions: S. cerevisiae rad50 mutant strain, stronger effect = higher value
Outline: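 Exposing the rad50EPP+ strain to each compound, growth was compared with vehicle-only cultures to give inhibition.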

[14] = NCI Yeast Anticancer Drug Screen. Data for the mgt1 strain (AID 153); conditions: S. cerevisiae mgt1 mutant growth inhibition, stronger effect = higher value
Outline: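 Genetically defined yeast (mgt1) treated with compound; inhibition of growth expressed against vehicle-treated controls.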

[15] = NCI Yeast Anticancer Drug Screen. Data for the rad50 strain (AID 155);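 also: 0% = growth of vehicle-only cultures of the same strain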; conditions: S. cerevisiae rad50 strain growth inhibition, stronger effect = higher value
Outline: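 Compounds were tested on a yeast strain with an engineered DNA damage repair alteration; the reported value is growth inhibition normalised to vehicle treatment.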

[16] = at 5.0 µM (retest, dose inferred, filed as 0.5)
[17] = at 50.0 µM (retest, dose inferred, filed as 5.0)

Measured: growth inhibition

Cc1cnc(/C=N\NC(N)=S)c2cccc(N)c12
42.1% (inactive) and 70% (active): [5]; at 50.0 µM
83% (active) and 30% (inactive): [3]; [17]
inactive: [2]; at 1.2 µM -92% | [2]; at 3.7 µM -75% | [2]; at 11.0 µM -35% | [2]; at 33.0 µM 45% | [3]; [16] 16% and 8% | [3]; at 50.0 µM 61.1% and 63% | [4]; at 1.2 µM -16% | [4]; at 3.7 µM -39% | [4]; at 11.0 µM -29% | [4]; at 33.0 µM 30% | [4]; at 100.0 µM 63% | [5]; [16] -8% and 9% | [5]; [17] 66% and -55% | [6]; at 1.2 µM -69% | [6]; at 3.7 µM -60% | [6]; [16] 15% and 9% | [6]; at 11.0 µM -50% | [6]; at 33.0 µM 25% | [7]; at 1.2 µM -73% | [7]; at 3.7 µM -48% | [7]; at 11.0 µM 5% | [7]; at 33.0 µM 56% | [8]; at 1.2 µM -75% | [8]; at 3.7 µM -79% | [8]; at 11.0 µM -43% | [8]; at 33.0 µM 27% | [9]; at 1.2 µM -39% | [9]; at 3.7 µM -42% | [9]; at 11.0 µM -13% | [9]; at 33.0 µM 49% | [10]; [16] 17% and 23% | [11]; at 1.2 µM -144% | [11]; at 3.7 µM -115% | [11]; at 11.0 µM -88% | [11]; at 33.0 µM 25%
active: [1]; at 100.0 µM 94% | [2]; at 100.0 µM 91% | [6]; at 100.0 µM 80% | [7]; at 100.0 µM 91% | [8]; at 100.0 µM 87% | [9]; at 100.0 µM 94% | [10]; [17] 85% and 82% | [10]; at 50.0 µM 75.2% and 89% | [11]; at 100.0 µM 85%
87% (active) and -11% (inactive): [6]; [17]
48.4% (inactive) and 75.1% (active): [6]; at 50.0 µM

Nc1ccc2ncc(Nc3ccc(Cl)c(Cl)c3)nc2c1
active: [12]; at 33.0 µM 95% | [12]; at 100.0 µM 96% | [14]; at 33.0 µM 96% | [14]; at 100.0 µM 97% | [15]; at 11.0 µM 70% | [15]; at 33.0 µM 96% | [15]; [17] 95% | [15]; at 50.0 µM 85% | [15]; at 100.0 µM 96% | [1]; at 33.0 µM 96% | [1]; [17] 98% | [1]; at 50.0 µM 86% | [1]; at 100.0 µM 97% | [2]; at 11.0 µM 73% | [2]; at 33.0 µM 97% | [2]; at 100.0 µM 96% | [3]; [17] 95% | [3]; at 50.0 µM 89% | [4]; at 33.0 µM 97% | [4]; at 100.0 µM 97% | [5]; [17] 95% | [5]; at 50.0 µM 73.7% | [6]; at 33.0 µM 96% | [6]; [17] 97% | [6]; at 50.0 µM 87.2% | [6]; at 100.0 µM 96% | [7]; at 33.0 µM 97% | [7]; at 100.0 µM 97% | [8]; at 11.0 µM 75% | [8]; at 33.0 µM 96% | [8]; at 100.0 µM 97% | [9]; at 11.0 µM 78% | [9]; at 33.0 µM 97% | [9]; at 100.0 µM 97% | [10]; [17] 98% | [10]; at 50.0 µM 80.5% | [11]; at 33.0 µM 97% | [11]; at 100.0 µM 98%
inactive: [12]; at 1.2 µM -19% | [12]; at 3.7 µM 1% | [12]; at 11.0 µM 49% | [13]; at 1.2 µM -11% | [13]; at 3.7 µM -6% | [13]; at 11.0 µM 11% | [13]; at 33.0 µM 37% | [13]; at 100.0 µM 59% | [14]; at 1.2 µM -32% | [14]; at 3.7 µM -27% | [14]; at 11.0 µM 69% | [15]; at 1.2 µM 3% | [15]; at 3.7 µM 10% | [15]; [16] 1% | [1]; at 1.2 µM -6% | [1]; at 3.7 µM -16% | [1]; [16] 28% | [1]; at 11.0 µM 53% | [2]; at 1.2 µM -20% | [2]; at 3.7 µM -9% | [3]; [16] 12% | [4]; at 1.2 µM -17% | [4]; at 3.7 µM -6% | [4]; at 11.0 µM 69% | [5]; [16] 42% | [6]; at 1.2 µM -13% | [6]; at 3.7 µM -3% | [6]; [16] 44% | [6]; at 11.0 µM 54% | [7]; at 1.2 µM -15% | [7]; at 3.7 µM 0% | [7]; at 11.0 µM 57% | [8]; at 1.2 µM -4% | [8]; at 3.7 µM 4% | [9]; at 1.2 µM 0% | [9]; at 3.7 µM 17% | [10]; [16] 44% | [11]; at 1.2 µM -13% | [11]; at 3.7 µM -9% | [11]; at 11.0 µM 11%

CCOC(=O)c1sc2[n+](c1C)C(=O)/C(=C/c1cc(OC)c(OC)c(OC)c1)S2
inactive: [12]; at 1.2 µM 3% | [12]; at 3.7 µM 2% | [12]; at 11.0 µM 9% | [12]; at 33.0 µM 56% | [13]; at 1.2 µM 2% | [13]; at 3.7 µM 6% | [13]; at 11.0 µM 19% | [13]; at 33.0 µM 45% | [14]; at 1.2 µM 9% | [14]; at 3.7 µM 12% | [14]; at 11.0 µM 54% | [15]; at 1.2 µM 9% | [15]; at 3.7 µM 16% | [15]; [16] 1% | [15]; at 11.0 µM 18% | [15]; at 33.0 µM 68% | [15]; [17] 35% | [15]; at 50.0 µM 41% | [1]; at 1.2 µM 21% | [1]; at 3.7 µM 18% | [1]; [16] 6% | [1]; at 11.0 µM 34% | [1]; [17] 51% | [1]; at 50.0 µM 52.5% | [2]; at 1.2 µM 12% | [2]; at 3.7 µM 3% | [2]; at 11.0 µM 28% | [3]; [16] -4% | [3]; [17] 64% | [4]; at 1.2 µM 11% | [4]; at 3.7 µM 5% | [4]; at 11.0 µM 26% | [5]; [16] 13% | [5]; at 50.0 µM 55.5% | [6]; at 1.2 µM 12% | [6]; at 3.7 µM 7% | [6]; [16] -10% | [6]; at 11.0 µM 21% | [6]; at 33.0 µM 60% | [6]; [17] 12% | [6]; at 50.0 µM 40.9% | [6]; at 100.0 µM 66% | [7]; at 1.2 µM 2% | [7]; at 3.7 µM 3% | [7]; at 11.0 µM 47% | [8]; at 1.2 µM 9% | [8]; at 3.7 µM 9% | [8]; at 11.0 µM 36% | [9]; at 1.2 µM 17% | [9]; at 3.7 µM 23% | [9]; at 11.0 µM 48% | [10]; [16] 6% | [10]; [17] 60% | [10]; at 50.0 µM 25.1% | [11]; at 1.2 µM 19% | [11]; at 3.7 µM 27% | [11]; at 11.0 µM 40%
active: [12]; at 100.0 µM 88% | [13]; at 100.0 µM 76% | [14]; at 33.0 µM 86% | [14]; at 100.0 µM 93% | [15]; at 100.0 µM 87% | [1]; at 33.0 µM 76% | [1]; at 100.0 µM 92% | [2]; at 33.0 µM 77% | [2]; at 100.0 µM 92% | [3]; at 50.0 µM 80.5% | [4]; at 33.0 µM 76% | [4]; at 100.0 µM 83% | [5]; [17] 78% | [7]; at 33.0 µM 85% | [7]; at 100.0 µM 95% | [8]; at 33.0 µM 82% | [8]; at 100.0 µM 93% | [9]; at 33.0 µM 90% | [9]; at 100.0 µM 95% | [11]; at 33.0 µM 75% | [11]; at 100.0 µM 88%
